# Measured values published in PubChem BioAssay (NCATS).
# Results filed as inconclusive are left out. Where a call stands in place of a potency, no number is given. Active and inactive are the calls of the source. Unless noted, the call rests on the fitted dose curve; in most records, active means well fitted inhibition curve with a large enough effect; inconclusive means small, poorly fitted or top-dose-only effect; inactive means flat fitted curve, though single readings scatter. Peptide text beside a SMILES is read from it.
# Key:
# [1] = qHTS drug screen for cell cycle checkpoint inhibitors in PARPi-resistant BRCA-mutant ovarian cancer cell lines. (AID 1963452; calls by dose curve; further: potency means the concentration at half of the fitted maximal effect); conditions: PEO1/OlaR viability, CellTiter-Glo luminescence, 96 h; for Z-AUC: stronger effect = lower value
# Method in brief: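 PEO1, PEO4 and PEO1/OlaR ovarian cancer cells, 600 per well, exposed 96 h at 37C to a dilution series. Viability read by CellTiter-Glo luminescence, normalized to DMSO and empty wells; activity summarized as Z-AUC.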
# [2] = qHTS profiling for inhibitors of Plasmodium falciparum proliferation (AID 504749); further: nearly all actives have a fitted effect of over 60% in size; conditions: P. falciparum in erythrocytes, SYBR Green DNA, 72 h
# Method in brief: (§1)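 Fluorescence of SYBR Green-bound parasite DNA, read at 485/535 nm, served as the growth measure. Infected erythrocytes were cultured with compound 72 h; artemisinin (0.29 uM) and DMSO wells defined the normalization range.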
# 3D7 = experiment: as above; conditions: P. falciparum in erythrocytes, SYBR Green DNA, 72 h; series mostly up to 28.7 µM
# Method in brief: as §1
# 7G8 = experiment: as above; conditions: P. falciparum in erythrocytes, SYBR Green DNA, 72 h; series mostly up to 28.7 µM
# Method in brief: as §1
# AA1029 = experiment: as above; conditions: P. falciparum in erythrocytes, SYBR Green DNA, 72 h; series mostly up to 28.7 µM
# Method in brief: as §1
# AS120 = experiment: as above; conditions: P. falciparum in erythrocytes, SYBR Green DNA, 72 h; series mostly up to 28.7 µM
# Method in brief: as §1
# ATS189 = experiment: as above; conditions: P. falciparum in erythrocytes, SYBR Green DNA, 72 h; series mostly up to 28.7 µM
# Method in brief: as §1
# ATS95 = experiment: as above; conditions: P. falciparum in erythrocytes, SYBR Green DNA, 72 h; series mostly up to 28.7 µM
# Method in brief: as §1
# C2A = experiment: as above; conditions: P. falciparum in erythrocytes, SYBR Green DNA, 72 h; series mostly up to 28.7 µM
# Method in brief: as §1
# CP185 = experiment: as above; conditions: P. falciparum in erythrocytes, SYBR Green DNA, 72 h; series mostly up to 28.7 µM
# Method in brief: as §1
# CP191 = experiment: as above; conditions: P. falciparum in erythrocytes, SYBR Green DNA, 72 h; series mostly up to 28.7 µM
# Method in brief: as §1
# CP192 = experiment: as above; conditions: P. falciparum in erythrocytes, SYBR Green DNA, 72 h; series mostly up to 28.7 µM
# Method in brief: as §1
# CP194 = experiment: as above; conditions: P. falciparum in erythrocytes, SYBR Green DNA, 72 h; series mostly up to 28.7 µM
# Method in brief: as §1
# CP201 = experiment: as above; conditions: P. falciparum in erythrocytes, SYBR Green DNA, 72 h; series mostly up to 28.7 µM
# Method in brief: as §1
# CP203 = experiment: as above; conditions: P. falciparum in erythrocytes, SYBR Green DNA, 72 h; series mostly up to 28.7 µM
# Method in brief: as §1
# CP211 = experiment: as above; conditions: P. falciparum in erythrocytes, SYBR Green DNA, 72 h; series mostly up to 28.7 µM
# Method in brief: as §1
# CP215 = experiment: as above; conditions: P. falciparum in erythrocytes, SYBR Green DNA, 72 h; series mostly up to 28.7 µM
# Method in brief: as §1
# CP217 = experiment: as above; conditions: P. falciparum in erythrocytes, SYBR Green DNA, 72 h; series mostly up to 28.7 µM
# Method in brief: as §1
# [3] = measured here: PEO1 parental Z-AUC
# [4] = at 28.7 µM (top of the series), parasite line A
# [5] = at 28.7 µM (top of the series), parasite line B
smiles,measurement,setting,value
CN(C)c1cccc(-c2c3c(=O)n(-c4ccccc4Cl)[nH]c3cc(=O)n2C)c1,Z-AUC,[1],-0.625 (inactive)
same,Z-AUC,[1]; [3],-0.313
same,Z-AUC,[1]; measured here: PEO4 Z-AUC,-0.353
O=C(O)c1ccc(CCCc2ccc(OCCc3ccc(F)cc3)cc2)o1,Z-AUC,[1],0.294 (inactive)
same,Z-AUC,[1]; [3],0.863
same,Z-AUC,[1]; measured here: PEO4 Z-AUC,0.926
COc1ccc2cc(OCC3(C(=O)O)CN(C(=O)c4ccc(F)cc4)C3)ccc2c1,Z-AUC,[1],-0.285 (inactive)
same,Z-AUC,[1]; [3],-0.144
same,Z-AUC,[1]; measured here: PEO4 Z-AUC,0.261
Cc1nc2c(-c3cnc(N)nc3)nc(N3CCOCC3)nc2n1C(C)C,Potency,[1],436 nM (active)
same,Z-AUC,[1]; [3],-1.56
same,Z-AUC,[1]; measured here: PEO4 Z-AUC,-1.63
CCOc1cc2ncc(C#N)c(Nc3ccc(OCc4ccccn4)c(Cl)c3)c2cc1NC(=O)/C=C/CN(C)C,Z-AUC,[1],0.57 (inactive)
same,Z-AUC,[1]; [3],0.366
same,Z-AUC,[1]; measured here: PEO4 Z-AUC,-0.0482
CCNC(=O)CCC/C=C\C[C@@H]1[C@@H](/C=C/C(O)CCc2ccccc2)[C@@H](O)C[C@@H]1O (stereo partly drawn),Z-AUC,[1],1.72 (inactive)
same,Z-AUC,[1]; [3],1.41
same,Z-AUC,[1]; measured here: PEO4 Z-AUC,1.49
CNC(=O)c1ccc(Nc2ncc(C(F)(F)F)c(NCc3nccnc3N(C)S(C)(=O)=O)n2)cc1,Z-AUC,[1],-0.202 (inactive)
same,Z-AUC,[1]; [3],0.488
same,Z-AUC,[1]; measured here: PEO4 Z-AUC,-0.174
NC1CCC(N[C@@H]2C[C@H]2c2ccccc2)CC1 (stereo partly drawn),Z-AUC,[1],-1.43 (inactive)
same,Z-AUC,[1]; [3],-0.571
same,Z-AUC,[1]; measured here: PEO4 Z-AUC,-0.668
CON(C)C(=O)N1N=C(c2cc(F)ccc2F)S[C@@]1(CCCN)c1ccccc1,Potency,[1],8.7 nM (active)
same,Z-AUC,[1]; [3],-2.66
same,Z-AUC,[1]; measured here: PEO4 Z-AUC,-2.54
Cc1ccc(C(=O)Nc2ccc(Oc3cc4cnn(C)c4cc3-c3cn[nH]c3)c(F)c2)c(=O)n1-c1ccc(F)cc1,Z-AUC,[1],-0.0237 (inactive)
same,Z-AUC,[1]; [3],0.144
same,Z-AUC,[1]; measured here: PEO4 Z-AUC,-0.211
CCCCN(CCCC)C(=O)CN1C[C@H](c2ccc3c(c2)OCO3)[C@@H](C(=O)O)[C@@H]1c1ccc(OC)cc1,Z-AUC,[1],0.882 (inactive)
same,Z-AUC,[1]; [3],0.661
same,Z-AUC,[1]; measured here: PEO4 Z-AUC,0.129
Cc1cccc(-c2[nH]c(CNc3ccccc3F)nc2-c2ccc3ncnn3c2)n1,Z-AUC,[1],-0.298 (inactive)
same,Z-AUC,[1]; [3],0.223
same,Z-AUC,[1]; measured here: PEO4 Z-AUC,-0.0692
Nc1ccn([C@@H]2C(F)=C(CO)[C@@H](O)[C@H]2O)c(=O)n1,Z-AUC,[1],0.41 (inactive)
same,Z-AUC,[1]; [3],-0.156
same,Z-AUC,[1]; measured here: PEO4 Z-AUC,-0.408
CO[C@@H]1COCC[C@@H]1N[C@@H]1CC[C@@](C(=O)N2CCc3ncc(C(F)(F)F)cc3C2)(C(C)C)C1,Z-AUC,[1],0.278 (inactive)
same,Z-AUC,[1]; [3],1.21
same,Z-AUC,[1]; measured here: PEO4 Z-AUC,1.12
C[C@H]1CN(C[C@H](Cc2ccccc2)C(=O)NCC(=O)O)CC[C@@]1(C)c1cccc(O)c1,Z-AUC,[1],-0.66 (inactive)
same,Z-AUC,[1]; [3],-0.254
same,Z-AUC,[1]; measured here: PEO4 Z-AUC,-0.529
O=C(O)C[C@H](O)C[C@H](O)/C=C/c1c(C2CC2)nc2ccccc2c1-c1ccc(F)cc1,Z-AUC,[1],-0.947 (inactive)
same,Z-AUC,[1]; [3],-0.553
same,Z-AUC,[1]; measured here: PEO4 Z-AUC,-1.48
C[C@@H]1CCN(C(=O)CC#N)C[C@@H]1N(C)c1ncnc2[nH]ccc12,Z-AUC,[1],1.14 (inactive)
same,Z-AUC,[1]; [3],0.765
same,Z-AUC,[1]; measured here: PEO4 Z-AUC,1.24
Cc1nn(C)c(COc2ccc(N3CCN(S(=O)(=O)N(C)C)CC3)cc2)c1-c1cccc2c(CCCOc3cccc4ccccc34)c(C(=O)O)n(CCN3CCOCC3)c12,Z-AUC,[1],0.0442 (inactive)
same,Z-AUC,[1]; [3],0.77
same,Z-AUC,[1]; measured here: PEO4 Z-AUC,0.53
CC(NNC(=O)c1ccccc1)c1ccccc1 (stereo not drawn),"activity, negative = inhibition",[2]; [4],2.16% (inactive)
same,"activity, negative = inhibition",[2]; [5],14.7% (inactive)
same,Potency,3D7,inactive
same,Potency,7G8,inactive
same,Potency,AA1029,inactive
same,Potency,AS120,inactive
same,Potency,ATS189,inactive
same,Potency,ATS95,inactive
same,Potency,C2A,inactive
same,Potency,CP185,inactive
same,Potency,CP191,inactive
same,Potency,CP192,inactive
same,Potency,CP194,inactive
same,Potency,CP201,inactive
same,Potency,CP203,inactive
same,Potency,CP211,inactive
same,Potency,CP215,inactive
same,Potency,CP217,inactive
C=CCSSSCC=C,"activity, negative = inhibition",[2]; [4],1.87% (inactive)
same,"activity, negative = inhibition",[2]; [5],3.6% (inactive)
same,Potency,3D7,inactive
same,Potency,7G8,inactive
same,Potency,AA1029,inactive
same,Potency,AS120,inactive
same,Potency,ATS189,inactive
same,Potency,ATS95,inactive
same,Potency,C2A,inactive
same,Potency,CP185,inactive
same,Potency,CP191,inactive
same,Potency,CP192,inactive
same,Potency,CP194,inactive
same,Potency,CP201,inactive
same,Potency,CP203,inactive
same,Potency,CP211,inactive
same,Potency,CP215,inactive
same,Potency,CP217,inactive
CC(=O)N[C@@H](CC(=O)O)C(=O)N[C@@H](CCC(=O)O)C(=O)O (Ac-Asp-Glu-OH),"activity, negative = inhibition",[2]; [4],24.6% (inactive)
same,"activity, negative = inhibition",[2]; [5],14.8% (inactive)
same,Potency,3D7,inactive
same,Potency,7G8,inactive
same,Potency,AA1029,inactive
same,Potency,AS120,inactive
same,Potency,ATS189,inactive
same,Potency,ATS95,inactive
same,Potency,C2A,inactive
same,Potency,CP185,inactive
same,Potency,CP191,inactive
same,Potency,CP192,inactive
same,Potency,CP194,inactive
same,Potency,CP201,inactive
same,Potency,CP203,inactive
same,Potency,CP211,inactive
same,Potency,CP215,inactive
same,Potency,CP217,inactive
O=c1ccn([C@@H]2O[C@H](CO)[C@@H](O)[C@H]2O)c(=O)[nH]1,Z-AUC,[1],1.3 (inactive)
same,Z-AUC,[1]; [3],1.05
same,Z-AUC,[1]; measured here: PEO4 Z-AUC,0.867
Cc1ccccc1,"activity, negative = inhibition",[2]; [4],1.71% (inactive)
same,"activity, negative = inhibition",[2]; [5],0.119% (inactive)
same,Potency,3D7,inactive
same,Potency,7G8,inactive
same,Potency,AA1029,inactive
same,Potency,AS120,inactive
same,Potency,ATS189,inactive
same,Potency,ATS95,inactive
same,Potency,C2A,inactive
same,Potency,CP185,inactive
same,Potency,CP191,inactive
same,Potency,CP192,inactive
same,Potency,CP194,inactive
same,Potency,CP201,inactive
same,Potency,CP203,inactive
same,Potency,CP211,inactive
same,Potency,CP215,inactive
same,Potency,CP217,inactive
CC(C)N(C[C@H]1O[C@@H](n2cnc3c(N)ncnc32)[C@H](O)[C@@H]1O)C1CC(CCc2nc3ccc(C(C)(C)C)cc3[nH]2)C1 (stereo partly drawn),Z-AUC,[1],1.59 (inactive)
same,Z-AUC,[1]; [3],1.75
same,Z-AUC,[1]; measured here: PEO4 Z-AUC,1.7
Cc1cc(C(=O)NNCc2ccccc2)no1,"activity, negative = inhibition","[2]; at 12.8 µM (top of the series), parasite line A",2.34% (inactive)
same,"activity, negative = inhibition","[2]; at 12.8 µM (top of the series), parasite line B",-1.58% (inactive)
same,Potency,3D7,inactive
same,Potency,7G8,inactive
same,Potency,AA1029,inactive
same,Potency,AS120,inactive
same,Potency,ATS189,inactive
same,Potency,ATS95,inactive
same,Potency,C2A,inactive
same,Potency,CP185,inactive
same,Potency,CP191,inactive
same,Potency,CP192,inactive
same,Potency,CP194,inactive
same,Potency,CP201,inactive
same,Potency,CP203,inactive
same,Potency,CP211,inactive
same,Potency,CP215,inactive
same,Potency,CP217,inactive
OCc1ccccc1O[C@@H]1O[C@H](CO)[C@@H](O)[C@H](O)[C@H]1O,Z-AUC,[1],1.58 (inactive)
same,Z-AUC,[1]; [3],1.17
same,Z-AUC,[1]; measured here: PEO4 Z-AUC,0.966
